An excerpt weighted towards active compounds, which were near 2.4% of everything screened.
AmpC nodet inh = blocks E. coli AmpC beta-lactamase in absence of detergent; AmpC nitrocefin hydrolysis, absorbance 480 nm, no detergent; P00811; Potency, µM (series often up to 28.7 µM), without a hit: top-dose activity change, negative = inhibition; AID 585; 1.8% of 71,000 active; further: % of control where 0% means no effect
Target sequence (P00811 whole entry, looked up): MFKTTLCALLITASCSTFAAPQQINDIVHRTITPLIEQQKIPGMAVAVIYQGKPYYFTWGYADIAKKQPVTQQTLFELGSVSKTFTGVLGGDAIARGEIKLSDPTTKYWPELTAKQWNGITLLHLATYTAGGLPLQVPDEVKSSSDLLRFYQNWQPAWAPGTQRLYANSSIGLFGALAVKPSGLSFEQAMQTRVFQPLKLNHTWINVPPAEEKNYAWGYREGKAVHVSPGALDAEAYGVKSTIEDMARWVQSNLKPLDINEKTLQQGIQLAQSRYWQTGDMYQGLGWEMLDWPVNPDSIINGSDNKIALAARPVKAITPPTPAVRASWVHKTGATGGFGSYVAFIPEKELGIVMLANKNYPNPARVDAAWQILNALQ
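Enzyme, pH 7.0 phosphate. Compound titrations were pre-incubated with AmpC for 15 min at room temperature before nitrocefin (stock 800 uM) addition; product formation was recorded at 480 nm every 20 s for 4 min.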
AmpC inh det = AmpC beta-lactamase inhibition, detergent assay. purified AmpC, nitrocefin hydrolysis with detergent. Potency, µM (series often up to 28.7 µM), for the others: at the highest dose activity change, negative = inhibition. 0.09% of 71,000 active; active means well fitted curve in the direction sought with a large enough effect; inconclusive means small, poorly fitted or top-dose-only effect; further: on the % scale 0 is the no-effect control and ±100 the full control effect
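E. coli AmpC (5.3 nM) in 20 mM phosphate pH 7.0 with 0.01% Triton X-100, preincubated 15 min RT with compound; nitrocefin (2 uL of 800 uM stock) hydrolysis followed by 480 nm absorbance every 20 s over 4 min.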
Anthrax LT inh = anthrax lethal toxin internalization inhibition; Cells, anthrax lethal toxin internalization, FRET ratio (460/530); Potency, µM (doses to about 40 µM), for the others: top-dose activity change, negative = inhibition, usual class: inhibitors; 0.67% of 70,000 active; AID 912; further: on the % scale 0 is the no-effect control and ±100 the full control effect; nearly all actives have a fitted effect of over 50% in size
SmPrx2 inh = Schistosoma mansoni Prx2 inhibition | S. mansoni Prx2 activity coupled to TGR/GSH (TGR is thioredoxin glutathione reductase), NADPH fluorescence loss, qHTS | Potency, µM | 0.07% of 65,000 active
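Prx2 activity was followed as the loss of NADPH fluorescence (ex 365/em 450 nm), read every 30 sec for 8 min after H2O2 start. The enzyme mix (50 nM Prx2, 25 nM TGR, GSH, NADPH; pH 7.4 phosphate buffer) was incubated with compound for 15 min at room temperature first.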
* hit, by the source's call; u = inconclusive; x = not tested or not shown; ! = not active in a repeat; [ ] = remark or other dose. Unless noted, the call rests on the fitted dose curve. Potency means the concentration at half of the fitted maximal effect.

SMILES	AmpC nodet inh	AmpC inh det	Anthrax LT inh	SmPrx2 inh
Cc1csc2nc(CSc3nncn3-c3ccccc3)c(Br)n12	0%	11%	-11%	>57
CCOc1ccc2[nH]c(C)cc(=O)c2c1	4µM*[single pt active]	14%	-11%	>57
C=CCc1ccccc1OC[C@H](O)CNC(C)C	-2%[12.8 µM]	-2%[12.8 µM]	-10%[3.58 µM]	>57
CC(C)c1ccc(C2CC(=O)N3CN(C)CSC3=C2C#N)cc1 (stereo not drawn)	4µM*[single pt active]	11%	-8%	>57
CCOC(=O)C1CCCN(c2ncnc3c2oc2ccccc23)C1 (stereo not drawn)	69%	-1%	6%	>57
COc1ccc2ccccc2c1C1CC(=O)N2CN(Cc3ccco3)CSC2=C1C#N (stereo not drawn)	4µM*[single pt active]	0%	u	>57
Cc1cc(-c2cc(C)c(O)c(C(C)(C)C)c2)cc(C(C)(C)C)c1O	-4%[5.75 µM]	-2%[5.75 µM]	2.5µM*	>57
COC(=O)c1cc(-c2ccc(OC)c(OC)c2)on1	10%	0%	-2%	>57
COC(=O)c1nnn(Cc2ccccc2)c1N	-2%	-1%	7%	>57
CCOC(=O)c1c(-c2ccccc2)c(C(C)=O)c(=O)n(C)c1C	4µM*[single pt active]	8%	3%	>57
CCOC(=O)N1CCN(C(=O)c2ccccc2-c2ccccc2)CC1	43%	-2%	u	>57
Cc1nnc2ccc(N3CCC(C(N)=O)(N4CCCCC4)CC3)nn12	4µM*[single pt active]	12%	-6%	>57
CN1CCN(S(=O)(=O)c2ccc(NC(=O)Nc3cccc(Cl)c3)cc2)CC1	13%	-3%	13µM*	>57
CC1(C)S[C@@H]2[C@H](NC(=O)C3(N)CCCCC3)C(=O)N2[C@H]1C(=O)O	0.0063µM*	0.013µM*	-12%[3.58 µM]	>57
N#CCCn1c(=O)c(CCc2ccccc2)nc2cnc(Oc3cccc(Cl)c3)nc21	9%	-2%	u	>57
CC(C)C(NS(=O)(=O)c1ccc2c(c1)oc(=O)n2C)C(=O)N1CCN(c2ccccc2F)CC1 (stereo not drawn)	4µM*[single pt active]	15%	u	>57
O=C(Nc1cnn(Cc2ccc(Cl)cc2Cl)c1)c1noc2c1CCCC2	4µM*[single pt active]	13%	u	>57
CCOC(=O)CC(SP(=S)(OC)OC)C(=O)OCC (stereo not drawn)	u	6.3µM*	u	x
O=C(Cn1ncc2c(=O)oc3ccccc3c21)N1CCc2ccccc2C1	4µM*[single pt active]	12%	-11%	>57
CN(CC(=O)N1CCc2ccccc2C1)S(=O)(=O)c1ccc2c(c1)c(=O)n(C)c(=O)n2C	4µM*[single pt active]	13%	1%	>57
Cn1c(C(=O)Nc2ccc3c(c2)OCO3)cc2c(=O)n(C)c3ccccc3c21	4µM*[single pt active]	6%	u	>57
Cn1c(=O)c(-c2ccc(Cl)cc2)nc2cnc(N3CCOCC3)nc21	-10%	0%	-6%	>57
CCN1CCN(c2ncc(C(=O)Nc3ccccc3C(=O)OC)c3ccccc23)CC1	132%	-1%	10µM*	>57
COc1ccc(-c2nc(CS(=O)CC(=O)NCc3ccco3)c(C)o2)cc1 (stereo not drawn)	4µM*[single pt active]	10%	5%	>57
CCNc1ncc2nc(CCc3ccccc3)c(=O)n(Cc3ccc(F)cc3)c2n1	-2%	0%	u	>57
SMILES	AmpC nodet inh	AmpC inh det	Anthrax LT inh	SmPrx2 inh
CSc1ccccc1NC(=O)c1ccncc1	5%	1%	-2%	>57
CCCC(=O)c1ccc(N2CCN(C(=O)c3ccccc3Br)CC2)c(F)c1	87%	-1%	13µM*	>57
COCCCNC(=O)CC1Oc2ccccc2NC1=O (stereo not drawn)	-9%	8%	u	>57
Cc1ccc(Nc2nc(N3CCOCC3)c3ccccc3n2)cc1	10%	0%	-14%	>57
CCN1CCN(CCNC(=O)C2CCCN(Cc3nc(-c4cccc(Cl)c4)oc3C)C2)CC1 (stereo not drawn)	82%	12%	4µM*	>57
CCCn1c(OC)nc2c1c(=O)n(C)c(=O)n2C	4µM*[single pt active]	8%	4%	>57
Cc1ccc2c(c1)NC(=O)C(CC(=O)NCCCN1CCN(C3CCCCC3)CC1)O2 (stereo not drawn)	8%	8%	-6%	>57
COc1cccc(-c2csc(N3CCN(C(=O)C4CCCCC4)CC3)n2)c1	42%	8%	10µM*	>57
COc1ccc(CN2C(=O)C3C4C=CC(C4)C3C2=O)cc1 (stereo not drawn)	0%	-3%	3%	>57
CC1=C(C(=O)OC(C)C)C(c2c[nH]c3ccccc23)n2ncnc2N1 (stereo not drawn)	4µM*[single pt active]	12%	4%	>57
CCOC(=O)CSc1nn(C)c(=S)s1	4µM*[single pt active]	13%	-11%	>57
Cc1ccc(S(=O)(=O)C2(C(=O)Nc3ccc(F)cc3)CC2)cc1	-7%	11%	-7%	>57
Cn1cc(C(=O)c2ccccc2)c2ccccc21	4µM*[single pt active]	10%	-23%	>57
CCCCN(C(=O)c1ccc(Cl)cc1)C1CC2CCC(C1)N2C (stereo not drawn)	4µM*[single pt active]	12%	u	>57
Cc1cnc(CNc2ncncc2-c2ccccc2CN(C)C)cn1	5%	10%	7%	>57
CC(=O)OC[C@@H]1O[C@@H](O/N=C2/C[C@@H](O)[C@@H](O)[C@@H]3[C@@H]4C(=O)N(Cc5ccccc5)C(=O)[C@H]4CC[C@H]23)[C@H](OC(C)=O)[C@H](OC(C)=O)[C@@H]1OC(C)=O	x	x	-14%[8 µM]	x
CCCN(CCC)c1c([N+](=O)[O-])cc(C(F)(F)F)cc1[N+](=O)[O-]	-15%	10%	5µM*	x
Cc1nn(-c2ccccc2)c(Cl)c1C(=O)N1CCN(c2ncnc3c2cnn3-c2ccccc2)CC1	134%	-3%	6.3µM*	>57
CC(C)(C)N1C(=O)[C@H]2[C@@H]3[C@H](O)C=CC(=O)[C@H]3CC[C@H]2C1=O	x	x	-8%[8 µM]	x
C[C@@H]1[C@H]2C=C[C@@H]1[C@@H](c1c3ccc(=O)c(O)c-3oc3c(O)c(O)ccc13)[C@@H]2C(=O)O	2.5µM*	2µM*	u	>57
CCCCOC(=O)C1C2C=CC3(CN(CCc4ccccc4)C(=O)C13)O2 (stereo not drawn)	4µM*[single pt active]	12%	15%	>57
CCOC(=O)CN1C2=NCCN2c2ccccc21	-6%	-3%	0%	>57
O=c1c(-c2cccc(F)c2)nc2cncnc2n1-c1ccccc1	19%	-4%	u	>57
CC(C)N(Cc1nc(-c2ccccc2)no1)C(=O)CN(C)S(=O)(=O)c1ccccc1	73%	-3%	-15%	>57
CCc1cc(=O)oc2cc(C)cc(O)c12	4µM*[single pt active]	9%	-3%	>57
SMILES	AmpC nodet inh	AmpC inh det	Anthrax LT inh	SmPrx2 inh
O=C1OC(O)C(C(Cl)Cl)=C1Cl (stereo not drawn)	-4%	11%	u	x
CCOC(=O)C1CCCN(C(=O)c2ccc(CS(=O)(=O)c3ccc(C)cc3)o2)C1 (stereo not drawn)	2.5µM*[single pt active]	11%	-8%	>57
CCOC(=O)N1CCN(c2c(NCCCN(C)c3ccccc3)c(=O)c2=O)CC1	4µM*[single pt active]	12%	-1%	>57
COc1ccc(NC(=O)CSc2nnc(Cn3c(=O)sc4ccccc43)n2C)cc1	u	10%	-5%	>57
CCCc1c(-c2ccc(O)cc2)nn(-c2ccc(O)cc2)c1-c1ccc(O)cc1	7.9µM*!	-7%	u	>57
COc1cccc(C2=NOC(C(=O)N3CCN(C(=O)c4ccco4)CC3)C2)c1 (stereo not drawn)	2.5µM*[single pt active]	19%	4%	>57
COC(=O)c1nc2n(n1)C(c1cccc(Cl)c1)C1=C(CCCC1=O)N2 (stereo not drawn)	4µM*[single pt active]	11%	-4%	>57
